This is an account of results in ChEMBL document CHEMBL3988442, “University of Dundee, Small-Polar-MMV Screening Library” (2021).

Structures are written as SMILES.

One assay has as its target T1, Proteasome subunit beta (Trypanosoma cruzi) (UniProt O96673).
T1 sequence (whole entry): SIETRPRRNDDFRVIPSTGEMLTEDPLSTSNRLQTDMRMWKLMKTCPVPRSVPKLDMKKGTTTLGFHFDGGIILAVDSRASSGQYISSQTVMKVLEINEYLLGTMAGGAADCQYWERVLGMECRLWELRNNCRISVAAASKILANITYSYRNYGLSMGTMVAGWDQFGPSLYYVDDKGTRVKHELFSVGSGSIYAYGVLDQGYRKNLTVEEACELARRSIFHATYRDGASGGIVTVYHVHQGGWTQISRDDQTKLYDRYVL
The assay is described as follows: Trypanosoma cruzi proteasome chymotrypsin-like activity (TcProtChymo) assay. The class given is functional. Further details: scale not given: in the data most compounds retested in dose-response had high values. As to conditions: 9.37 µM.
In the case of `CCCc1n[nH]c(C2CN(CCCOc3ccccc3)CCO2)n1` (centres undefined), the Percent Effect is -1.03%.
Take `COCCNC(=O)c1sc(Nc2ccc(Cl)cn2)nc1C`: the Percent Effect turned out to be 17.2%.
Consider `c1ccc(CCN2CCOC(Cn3cccn3)C2)nc1` (centres undefined), for which the Percent Effect was 3.15%.
Regarding `CC1=Nc2c(c(=O)[nH]n2C(C)C)C(c2ccccc2)S1` (centres undefined), the Percent Effect came to 12%.
As to `CCCS(=O)(=O)N1CCO[C@H]2[C@H](OCc3ccccn3)CC[C@@H]21`, the Percent Effect came to 10.1%.
For `Cc1nn(C)c(C)c1C1CCCN1C(=O)CCNc1ncccn1` (centres undefined), the Percent Effect is -1.1%.
As to `Cn1c(Cn2ccnc2)nnc1C1CCCN(C2CCCCC2)C1` (centres undefined), the Percent Effect stood at 3.1%.
Take `Cc1cc(N2CCN(C(=O)c3cc(Cl)c[nH]3)CC2)nc(N)n1`: the Percent Effect is 15.3%.
With `CCNc1cc2c(nn1)CCN(C(=O)c1ccc(NC3CC3)nc1)C2`, the Percent Effect stood at 2.67%.
Turning to `Cc1cn2c(n1)CCC(NC(=O)CCn1ccnn1)C2` (centres undefined), the Percent Effect came out at 5.33%.

For a further assay, the species on record is Homo sapiens. The assay is described as follows: To identify inhibition of the IFN signalling (Jak-Stat) pathway via expression of an eGFP reporter gene under the control of an IFN-stimulated response element (ISRE) containing MxA promoter. The format is functional. Also on record: scale not given: direction of the effect not stated beside the values. As to conditions: 30 µM. (Reporter assays use an easily measured gene product as a stand-in for the process of interest.)
As to `CCc1cnc(CN(C(C)=O)C2CCN(CCc3cnn(C)c3)C2)o1` (centres undefined), the Percent Effect was -1.17%.
As to `CC(C)c1nnc2n1CC(CNCc1ccncc1)CC2` (centres undefined), the Percent Effect is -9.1%.
On to `O=S(=O)(Cc1ccccc1F)NCCN1CCOCC1`, for which the Percent Effect is -12.7%.
Consider `COc1cc(C(=O)N2CCC(c3n[nH]c(C4CC4)n3)CC2)ccc1C`, for which the Percent Effect was 8.43%.
As to `CC(C)(C)C(=O)NS(=O)(=O)c1ccc(C#N)cc1C(F)(F)F`, the Percent Effect came to 7.18%.
Consider `O=C(N1CCCO1)[C@@]12CCO[C@@H]1CCN(C1CCCCC1)C2`, for which the Percent Effect is -2.54%.
For `O=C(c1ccccc1-n1cccn1)N1CCCN(c2cccnn2)CC1`, the Percent Effect was -6.03%.
Consider `Cc1cc(C)n(CC2CCCN2C(=O)c2cnn(C)c2C2CC2)n1` (centres undefined), for which the Percent Effect stood at 9.84%.
In the case of `CCC(C)(NCC(=O)Nc1nc(C)cs1)c1nc(C)cs1` (centres undefined), the Percent Effect is 21%.
Same read-out and setting: the value for `CCOc1nnc(CN2CCC(N(C)Cc3noc(C)n3)C2)s1` (centres undefined) was 11.4%.
Take `Cc1ccc(=O)n(CC2(O)CCN(Cc3cnc(C)nc3)CC2)n1`: the Percent Effect was 17.5%.
With `O=C(Cn1c(=O)n(Cc2ccco2)c2ncccc21)Nc1ccccn1`, the Percent Effect was determined as 3.38%.
With `COc1cccc(N2CCN(CC(O)c3cc(C)sc3C)CC2)c1` (centres undefined), the Percent Effect stood at 19.5%.
On the same count and under the same terms, under `CCOCC(=O)NC1(c2cccc(Br)c2)CC1` stands 13.1%; under `CCc1noc(C(C)N(C)CC(=O)Nc2ccc(C)cc2)n1` (centres undefined), -0.282%.
`CCn1cnnc1CNC(=O)c1cc(Cl)ccc1OC`: the Percent Effect worked out at 7.84%.
Consider `CCc1nc(CNC(=O)Nc2ccc(C(=O)NC)cc2C)cs1`, for which the Percent Effect stood at 11.9%.
On the same count and under the same terms, under `O=C(CCc1cccs1)N1CCC(Nc2cccnn2)CC1` stands 5.28%; under `COCC(=O)N1CCCC1c1cc(Nc2nnc(C)s2)nc(C)n1` (centres undefined), 8.53%; under `CCn1ccnc1CN1C[C@@H](CN2CCCC2)[C@@H](CO)C1`, -5.58%.
Consider `COc1ccccc1CC(=O)NCc1c(C)nc2cc(=O)[nH]n2c1C`, for which the Percent Effect is 7.43%.
Still for that read-out and setting: the value for `Cc1cc(-c2nnc(SCC(=O)O)n2C(C)c2ccccc2)nn1C` (centres undefined) was 7.01%; that for `CCOCCOC(C)C(=O)NCc1cn2cc(Br)ccc2n1` (centres undefined) was -18%; that for `CCc1nc2n(n1)CC(NCc1nc(C)ccc1O)CC2` (centres undefined) was -1.01%.
As to `COc1ccccc1CC(=O)NS(C)(=O)=O`, the Percent Effect was 20.4%.
The same measure, in the same setting: the value for `Cn1ccc(C(=O)NC2CCC23CCN(C(=O)c2ccncc2)CC3)c1` (centres undefined) was 3.03%; that for `O=C1N(c2ccc(F)cc2)Cc2nc(=O)n(Cc3cccc(Cl)c3)n21` was -6.59%.
As to `CNc1oc(-c2cc(S(=O)(=O)N3CCCCCC3)c(C)o2)nc1C#N`, the Percent Effect is 8.06%.
`COc1ccc(CN2CCCC3(CCN(c4ccsc4)C3=O)C2)cc1` (centres undefined): the Percent Effect amounted to 21.2%.
For the molecule `CCCc1n[nH]c(C2CN(CCCOc3ccccc3)CCO2)n1` (centres undefined), the Percent Effect came out at 2.3%.
As for `COCCNC(=O)c1sc(Nc2ccc(Cl)cn2)nc1C`, the Percent Effect is 5.99%.
Same read-out and setting: the value for `c1ccc(CCN2CCOC(Cn3cccn3)C2)nc1` (centres undefined) was 5.5%; that for `CC1=Nc2c(c(=O)[nH]n2C(C)C)C(c2ccccc2)S1` (centres undefined) was 32.4%; that for `CCCS(=O)(=O)N1CCO[C@H]2[C@H](OCc3ccccn3)CC[C@@H]21` was 5.42%.
On to `Cc1nn(C)c(C)c1C1CCCN1C(=O)CCNc1ncccn1` (centres undefined), for which the Percent Effect was -2.96%.
With `Cn1c(Cn2ccnc2)nnc1C1CCCN(C2CCCCC2)C1` (centres undefined), the Percent Effect is -7.16%.
With `Cc1cc(N2CCN(C(=O)c3cc(Cl)c[nH]3)CC2)nc(N)n1`, the Percent Effect amounted to 17.5%.
Take `CCNc1cc2c(nn1)CCN(C(=O)c1ccc(NC3CC3)nc1)C2`: the Percent Effect is 6.81%.
Same read-out and setting: the value for `Cc1cn2c(n1)CCC(NC(=O)CCn1ccnn1)C2` (centres undefined) was -2.68%.
